The text below walks through data of PubChem BioAssay.

SMILES strings stand for the structures. Activity calls are given as the source filed them.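 The calls were made as follows: active = inhibition at or above 50% at 10 µM; inactive = inhibition below 50%.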

A short description of the assay: inhibitors of Sendai virus-induced IRF3 signaling, primary screen, TLR/RLR signaling modifier project, cell-based, Sendai virus stimulus, luciferase, 10K MLSCN set (AID 602276).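 Also: firefly luciferase from ISG56 promoter only with Renilla not read in this screen; 0% = Sendai virus plus DMSO and 100% = medium plus DMSO without virus.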 The conditions noted are these: HEK293 RL24 IRF3 luciferase reporter, at 10 µM, stronger effect = higher value. On the technique in general: In a reporter assay the amount or activity of a reporter protein is the signal.
A word on the inhibition: it is the drop in the measured response relative to a control, in per cent. For the compound `CCOC(=O)Cn1ncc(-c2ccccc2)c1N`, the inhibition is -14.7% (inactive).
Then `O=C(NCC(c1cccnc1)N1CCN(c2ccc(F)cc2)CC1)OCc1ccccc1` (stereo not given), with 17.1% (inactive); and `O=C(c1ccc(Cl)cc1)N1CCCOC1`, with 10.5% (inactive).
Then `Cc1ccc(S(=O)(=O)C2(C(=O)Nc3cccnc3)CC2)cc1`, with 9.66% (inactive); and `Cc1[nH]nc(N=CC2=C(O)CC(C)(C)CC2=O)c1-c1ccc(Cl)cc1`, with 11.6% (inactive); and `CC(C)(C)c1ccc2c(c1)OCC(C(=O)O)O2` (stereo not given), with -8.63% (inactive).
As for `Cn1c(=O)[nH]c(=O)c2c1nc(NCCCn1ccnc1)n2Cc1ccccc1`, the inhibition was -9.45% (inactive).
As for `CCOC(=O)C(NC(=O)CC)(Nc1ccc(S(=O)(=O)Nc2onc(C)c2C)cc1)C(F)(F)F` (stereo not given), the inhibition was 11.3% (inactive).
As to `CCOc1ccc(S(=O)(=O)Nc2ccc(Cl)cn2)c(C)c1C`, the inhibition was 4.93% (inactive).
Then `O=C(OCC#CCSc1nnc(-c2ccncc2)o1)c1cccs1`, with 1.96% (inactive); and `O=P(O)(O)C(O)C(F)(F)C(F)(F)C(F)(F)C(F)F` (stereo not given), with 19.8% (inactive).
Under `COc1ccc(-c2nnc(SCC(=O)Nc3cc(C)on3)n2C)cc1OC` stands -4.06% (inactive); under `Cc1c(C#N)c(N)c(C(=O)c2ccccc2)n1Cc1ccccc1`, -20.6% (inactive); under `CCC(C)NCC(O)COCc1ccc(Cl)cc1` (stereo not given), 15.4% (inactive).
Then `CC(=O)N1CCc2cc(S(=O)(=O)CCC(=O)Nc3cccc(F)c3)ccc21`, with 7.41% (inactive); and `O=c1c2[nH]c3cccc(Cl)c3c2ncn1CCN1CCCCC1`, with 16.5% (inactive).
Regarding `O=C(Nc1cccc2ccccc12)c1ccc(Br)o1`, the inhibition was 2.74% (inactive).
In the case of `CN(C)S(=O)(=O)c1ccc(C(=O)N2CCCC2c2nc3ccccc3s2)cc1` (stereo not given), the inhibition is -17.9% (inactive).
Under `CSc1ccccc1NC(=O)C1CCCO1` (stereo not given) stands -13.9% (inactive); under `C=CCn1c(=O)c2ccccc2n2c(SC(C)C(=O)Nc3nc(-c4ccccc4)cs3)nnc12` (stereo not given), 10.9% (inactive).
Turning to `CC1Cc2ccccc2N1C(=O)CSc1nc2ccccc2n1CC(=O)N1CCOCC1` (stereo not given), the inhibition is 15.4% (inactive).
Under `COc1ccccc1C(=O)NC(C)C(c1cccs1)N1CCN(C)CC1` (stereo not given) stands -13.5% (inactive); under `CCn1cc(C(=O)NCCCOC)c(=O)c2cc(S(=O)(=O)N(C)C)ccc21`, 4.09% (inactive); under `Cc1cc(N2C(=O)C(O)=C(C(=O)c3ccc(C)o3)C2c2cccs2)no1` (stereo not given), -1.8% (inactive).
Then `Cc1ccc(CNC(=O)C2CC(=O)OC23CCCC3)c(C)c1` (stereo not given), with 17.7% (inactive).
Under `CCSc1nc2ccccc2n1CCC(=O)O` stands 10.2% (inactive).
For the compound `COc1ccc(-c2nc(CS(=O)CC(=O)N3CCCC3)c(C)o2)cc1` (stereo not given), the inhibition was 26% (inactive).
For `COc1ccc2c(c1)CCc1cc(C(=O)N3CCN(c4ccc(N5CCOCC5)nn4)CC3)sc1-2`, the inhibition was 2.81% (inactive).
For `COC(=O)c1ccc(Oc2nc(NC(C)C)nc(N(C)C)n2)cc1`, the inhibition is -2.9% (inactive).
Then `COc1ccc(N(CC(=O)N2CCCCC2)S(=O)(=O)c2ccccc2)c(OC)c1`, with 12% (inactive); and `O=c1cc(CSc2nnnn2-c2ccccc2)nc2scc(-c3ccccc3)n12`, with 1.29% (inactive).
In the case of `O=C1CCCc2c1nn(-c1ccccc1)[n+]2[O-]`, the inhibition is 2.04% (inactive).
Then `Nc1nc(Nc2ccc(Cl)cc2Cl)nc(C(F)(F)F)n1`, with -32.5% (inactive); and `Cn1c(=O)c2c(nc(NCc3ccco3)n2C/C=C/c2ccccc2)n(C)c1=O`, with 14.8% (inactive); and `Cn1c(=O)[nH]c(=O)c2c1nc(N1CCc3ccccc3C1)n2CCSc1nc2ccccc2s1`, with 19.3% (inactive).
Take `COC(=O)c1oc2ccc(Br)cc2c1NC(C)=O`: the inhibition is 16.9% (inactive).
Then `COc1cc(NC(=O)CC(C)C)ccc1NC(=O)c1ccco1`, with -64.3% (inactive); and `CCOC(=O)N1CCC(NC(=O)C2CCC(Cn3c(=O)[nH]c4ccccc4c3=O)CC2)CC1` (stereo not given), with 6.35% (inactive).
Then `Cc1cc(C(F)F)n2nc(C(=O)Nc3ccc(S(=O)(=O)N4CCCCCC4)cc3)nc2n1`, with 17.7% (inactive).
Under `O=C(NCCN1CCOCC1)C1CCC(=O)N1Cc1ccccc1Cl` (stereo not given) stands 10.4% (inactive).
